Measurements taken from PubChem BioAssay (Tox21).
Results filed as inconclusive are left out. Activity calls are given as the source filed them. Unless noted, the call rests on the fitted dose curve; in most records, active means well fitted curve in the direction sought with a large enough effect in the repeat runs; inconclusive means weak or mixed curves; inactive means no such curve, though single readings can be large; an effect the other way counts as inactive or inconclusive.

Key:
[1] = A CellTox Green Cytotoxicity Assay to monitor cytotoxicity in HEK293 cells - 32 hour (AID 1224881); further: nearly all actives have a fitted effect of over 40% in size
Outline: (§1)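 Homogeneous no-lysis format: HEK293 cell suspension mixed with CellTox Green reagent, seeded, incubated 5 h at 37 C/5% CO2, then dosed by pintool with compound in DMSO.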

[2] = A CellTox Green Cytotoxicity Assay to monitor cytotoxicity in HepG2 cells - 0 hour (AID 1224882); further: nearly all actives have a fitted effect of over 35% in size
Outline: (§2)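 Fluorescent DNA-binding dye, 600 HepG2 cells/well, 5 h preincubation then compound in DMSO; same plates read at 0–40 h, 37 C.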

[3] = A CellTox Green Cytotoxicity Assay to monitor cytotoxicity in HepG2 cells - 32 hour (AID 1224883); further: nearly all actives have a fitted effect of over 50% in size
Outline: as §2

[4] = A CellTox Green Cytotoxicity Assay to monitor cytotoxicity in HEK293 cells - 8 hour (AID 1224884); further: nearly all actives have a fitted effect of over 35% in size
Outline: as §1

[5] = qHTS RealTime-Glo MT Cell Viability Assay in HepG2 cells - 16 hour (AID 1224885); further: nearly all actives have a fitted effect of over 50% in size
Outline: (§3)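 Compound treatment began 5 h after plating HepG2 cells (600/well) with NanoLuc luciferase and prosubstrate. Plates stayed at 37 C for 40 h; luminescence was captured at six time points, 0 h through 40 h.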

[6] = qHTS RealTime-Glo MT Cell Viability Assay in HEK293 cells - 24 hour (AID 1224886); further: top concentration of the series differs between compounds; nearly all actives have a fitted effect of over 50% in size
Outline: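 Quantitative high-throughput screen of the Tox21 10K library in HEK293: cells and RealTime-Glo reagents plated together, compound added at 5 h, luminescence monitored through 40 h at 37 C.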

[7] = qHTS RealTime-Glo MT Cell Viability Assay in HEK293 cells - 8 hour (AID 1224887); further: top concentration of the series differs between compounds; nearly all actives have a fitted effect of over 50% in size
Outline: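 Measured as luminescence from the same continuously cultured HEK293 wells at successive time points (0, 8, 16, 24, 32, 40 h) after compound addition. Reagent present from seeding; dosing at 5 h; incubation 37 C.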

[8] = A CellTox Green Cytotoxicity Assay to monitor cytotoxicity in HEK293 cells - 16 hour (AID 1224888); further: nearly all actives have a fitted effect of over 35% in size
Outline: as §1

[9] = qHTS RealTime-Glo MT Cell Viability Assay in HepG2 cells - 0 hour (AID 1224889); further: nearly all actives have a fitted effect of over 50% in size
Outline: as §3

[10] = A CellTox Green Cytotoxicity Assay to monitor cytotoxicity in HepG2 cells - 8 hour (AID 1224890); further: nearly all actives have a fitted effect of over 45% in size
Outline: as §2

[11] = qHTS assay to identify small molecule antagonists of the estrogen receptor alpha (ER-alpha) signaling pathway using the BG1 cell line in the presence of 0.1 nM 17-beta-estradiol - cell viability counter screen (AID 1259241); further: nearly all actives have a fitted effect of over 40% in size
Outline: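 VM7Luc4E2, 4,000 cells/well, phenol red-free medium + 10% charcoal-stripped FBS; 24 hr plating; cpd + 0.1 nM E2 final, 22 hr 37C/5% CO2; CellTiter-Fluor 30 min, fluorescence.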

[12] = qHTS assay to identify small molecule antagonists of the androgen receptor (AR) signaling pathway using the MDA cell line in the presence of 0.5 nM R1881 - cell viability counter screen (AID 1259242); further: nearly all actives have a fitted effect of over 45% in size
Outline: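 Human breast carcinoma MDA-kb2 cells, cultured without CO2, receive compounds alongside 0.5 nM (final) R1881 agonist. After 16 hr at 37C, viability is taken as live-cell protease signal.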

[13] = target: Androgen receptor (Homo sapiens) (UniProt P10275); experiment: qHTS assay to identify small molecule antagonists of the androgen receptor (AR) signaling pathway using the MDA cell line in the presence of 0.5 nM R1881 (AID 1259243); further: nearly all actives have a fitted effect of over 50% in size
Androgen receptor (Homo sapiens), sequence (P10275 whole entry, looked up): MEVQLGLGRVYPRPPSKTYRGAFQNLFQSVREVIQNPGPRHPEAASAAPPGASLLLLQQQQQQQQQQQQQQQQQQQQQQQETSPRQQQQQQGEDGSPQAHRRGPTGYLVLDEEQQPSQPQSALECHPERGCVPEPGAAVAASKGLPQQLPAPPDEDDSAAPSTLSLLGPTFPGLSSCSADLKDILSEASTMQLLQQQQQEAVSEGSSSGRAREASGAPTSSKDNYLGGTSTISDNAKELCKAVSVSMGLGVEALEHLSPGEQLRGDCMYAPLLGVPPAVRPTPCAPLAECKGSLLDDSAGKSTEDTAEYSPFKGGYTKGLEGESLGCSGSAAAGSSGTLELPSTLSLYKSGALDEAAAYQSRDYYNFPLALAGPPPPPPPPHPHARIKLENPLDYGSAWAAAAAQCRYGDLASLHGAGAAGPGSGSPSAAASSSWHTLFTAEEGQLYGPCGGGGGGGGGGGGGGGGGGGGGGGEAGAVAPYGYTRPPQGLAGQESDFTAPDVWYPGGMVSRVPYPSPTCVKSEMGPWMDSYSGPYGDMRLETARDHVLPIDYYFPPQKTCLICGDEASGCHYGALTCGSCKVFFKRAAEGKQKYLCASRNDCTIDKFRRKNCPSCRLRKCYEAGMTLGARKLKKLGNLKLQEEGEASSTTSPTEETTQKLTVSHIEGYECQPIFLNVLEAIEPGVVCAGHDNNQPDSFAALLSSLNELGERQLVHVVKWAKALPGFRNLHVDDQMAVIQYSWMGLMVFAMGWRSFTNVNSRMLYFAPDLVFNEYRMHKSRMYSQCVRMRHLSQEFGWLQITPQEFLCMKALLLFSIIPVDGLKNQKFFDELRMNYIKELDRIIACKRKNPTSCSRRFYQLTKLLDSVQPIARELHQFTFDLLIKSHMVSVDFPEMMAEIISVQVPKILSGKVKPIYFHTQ
Outline: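 Cells: MDA-kb2 (MMTV-luc). Stimulus: 0.5 nM R1881. Time: 16 hr, 37C, no CO2. Detection: ONE-Glo luminescence after 30 min at RT.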

[14] = target: Estrogen receptor (Homo sapiens) (UniProt P03372); experiment: qHTS assay to identify small molecule antagonists of the estrogen receptor alpha (ER-alpha) signaling pathway using the BG1 cell line in the presence of 0.1 nM 17-beta-estradiol (AID 1259244); further: nearly all actives have a fitted effect of over 50% in size
Estrogen receptor (Homo sapiens), sequence (P03372 whole entry, looked up): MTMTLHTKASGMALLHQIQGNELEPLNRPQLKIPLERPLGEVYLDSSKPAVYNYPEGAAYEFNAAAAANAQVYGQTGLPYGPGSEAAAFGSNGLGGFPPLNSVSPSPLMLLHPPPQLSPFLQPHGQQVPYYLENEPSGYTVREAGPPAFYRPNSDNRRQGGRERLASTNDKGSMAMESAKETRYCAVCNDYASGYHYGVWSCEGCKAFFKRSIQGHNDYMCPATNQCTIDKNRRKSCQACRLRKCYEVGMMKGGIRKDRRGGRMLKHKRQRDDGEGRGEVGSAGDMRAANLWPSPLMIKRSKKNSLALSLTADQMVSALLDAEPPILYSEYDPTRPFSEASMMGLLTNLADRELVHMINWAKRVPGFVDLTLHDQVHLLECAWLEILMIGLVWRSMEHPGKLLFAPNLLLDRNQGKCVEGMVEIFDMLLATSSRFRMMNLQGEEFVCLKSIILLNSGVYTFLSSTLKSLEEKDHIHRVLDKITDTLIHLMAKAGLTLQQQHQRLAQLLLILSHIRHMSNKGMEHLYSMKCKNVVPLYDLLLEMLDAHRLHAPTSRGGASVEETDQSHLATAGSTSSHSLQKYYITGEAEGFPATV
Outline: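 Seeding of stripped-serum-adapted VM7Luc4E2 cells, 24 h attachment, compound transfer, then 0.1 nM final 17beta-estradiol; after 22 h incubation, ONE-Glo reagent and luminescence reading.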

[15] = qHTS assay to identify small molecule HDAC inhibitors (AID 1259364);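 further: wild-type HCT-116 cells with endogenous class I/II HDAC activity; top concentration of the series differs between compounds; nearly all actives have a fitted effect of over 45% in size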
Outline: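 After a 2 hr compound incubation (37C, 5% CO2), HCT-116 cells seeded at 1,500/well the day before received HDAC-Glo reagent; signal read as luminescence after 30 min at room temperature.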

[16] = qHTS assay to identify small molecule agonists of the sonic hedgehog signaling (Shh) pathway - cell viability counter screen (AID 1259366); further: nearly all actives have a fitted effect of over 50% in size
Outline: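 Cytotoxicity counter screen run in the same wells as the Shh reporter assay. NIH/3T3 cells carrying a Gli1 response element–driven luciferase were treated with DMSO-dissolved compounds for 24hr, and live-cell protease activity was measured with CellTiter-Fluor.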

[17] = qHTS assay to identify small molecule antagonists of the sonic hedgehog signaling (Shh) pathway - cell viability counter screen (AID 1259367); further: nearly all actives have a fitted effect of over 55% in size
Outline: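 CellTiter-Fluor signal in conditioned medium-stimulated 3T3 Gli1-Luc cells, 23 hr compound exposure, 37C.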

[18] = qHTS assay to identify small molecule agonists of the sonic hedgehog signaling (Shh) pathway (AID 1259368; calls by dose curve;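 further: NIH/3T3-derived 3T3Gli1-Luc cells carrying a stable Gli1-driven firefly luciferase reporter; series mostly up to about 92 µM; nearly all actives have a fitted effect of over 15% in size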)
Outline: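 Stable NIH/3T3 Gli1-Luc reporter clone; 24 hr cpd exposure after a 4 hr settling period; luminescence endpoint.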

[19] = qHTS assay to identify small molecule HDAC inhibitors - cell viability counter screen (AID 1259365)
Outline: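 Luminescence from CellTiter-Glo, developed 30min at room temperature, reports viability of wild-type HCT-116 cells treated 2hr with compounds at 37 C and 5% CO2 after overnight plating.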

[20] = qHTS assay to identify small molecule phospholipidosis (PLD) inducers (AID 1259344; active means well fitted curve in the direction sought with a large enough effect; an effect the other way counts as inactive or inconclusive)
Outline: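 Accumulated phospholipid, stained red by LipidTOX during 24 h compound treatment of HepG2 cells at 37 C, is quantified from images as pit number and intensity, normalised per cell using Hoechst-stained nuclei.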

Measured: Potency

CC(=O)N1C[C@H](O)C[C@H]1C(=O)O
inactive: [1] | [2] | [3] | [4] | [5] | [6] | [7] | [8] | [9] | [10] | [11] | [12] | [13] | [14] | [15] | [16] | [17] | [18]

CCC(C)(CCCC(C)C)OC(C)=O (configuration not stated)
inactive: [1] | [2] | [3] | [4] | [5] | [6] | [7] | [8] | [9] | [10] | [11] | [12] | [14] | [15] | [19] | [16] | [17] | [18]

CO[Si](C)(OC)c1ccccc1
inactive: [1] | [2] | [3] | [4] | [5] | [6] | [7] | [8] | [9] | [10] | [11] | [12] | [14] | [15] | [19] | [16] | [17] | [18]

C=CC(C)(CCC=C(C)C)OC(=O)CC (configuration not stated)
inactive: [1] | [2] | [3] | [4] | [5] | [6] | [7] | [8] | [9] | [10] | [11] | [12] | [14] | [15] | [19] | [16] | [18]

O=C(O)Cc1csc(-c2ccc(Cl)cc2)n1
inactive: [1] | [2] | [3] | [4] | [5] | [6] | [7] | [8] | [9] | [10] | [11] | [12] | [13] | [14] | [20] | [15] | [16] | [17] | [18]

C[N+]1(C)CCCC(OC(=O)C(O)(c2ccccc2)c2ccccc2)C1 (configuration not stated)
inactive: [1] | [2] | [3] | [4] | [5] | [6] | [7] | [8] | [9] | [10] | [11] | [12] | [14] | [20] | [15] | [19] | [16] | [17] | [18]

CO[C@@]1(NC(=O)CSC[C@@H](N)C(=O)O)C(=O)N2C(C(=O)O)=C(CSc3nnnn3C)CS[C@@H]21
inactive: [1] | [2] | [3] | [4] | [5] | [6] | [7] | [8] | [9] | [10] | [11] | [12] | [13] | [14] | [15] | [19] | [16] | [18]
